Shown are actives, neighbours in structure and some others; about 2.9% of the full set was active somewhere.
PLCg1 inh – blocks human PLC-gamma1 enzyme activity; purified PLC-gamma1, fluorogenic substrate, fluorescence; inhibition, % at 12.2 µM; 370,000 compounds, 0.84% hits; AID 720700; in the data active = inhibition above about 9.5%
ADAM10 inh – inhibits human ADAM10; 370,000 compounds, 0.62% hits; O14672; inhibition, % at 7 µM; recombinant ADAM10, EDANS/DABCYL FRET peptide cleavage, 3 h;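 active = inhibition above a per-campaign cutoff equal to the mean of compounds falling between control-based bounds plus 3 SD, cut at about 20% in these data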
Target sequence (O14672 214-748 limits assumed): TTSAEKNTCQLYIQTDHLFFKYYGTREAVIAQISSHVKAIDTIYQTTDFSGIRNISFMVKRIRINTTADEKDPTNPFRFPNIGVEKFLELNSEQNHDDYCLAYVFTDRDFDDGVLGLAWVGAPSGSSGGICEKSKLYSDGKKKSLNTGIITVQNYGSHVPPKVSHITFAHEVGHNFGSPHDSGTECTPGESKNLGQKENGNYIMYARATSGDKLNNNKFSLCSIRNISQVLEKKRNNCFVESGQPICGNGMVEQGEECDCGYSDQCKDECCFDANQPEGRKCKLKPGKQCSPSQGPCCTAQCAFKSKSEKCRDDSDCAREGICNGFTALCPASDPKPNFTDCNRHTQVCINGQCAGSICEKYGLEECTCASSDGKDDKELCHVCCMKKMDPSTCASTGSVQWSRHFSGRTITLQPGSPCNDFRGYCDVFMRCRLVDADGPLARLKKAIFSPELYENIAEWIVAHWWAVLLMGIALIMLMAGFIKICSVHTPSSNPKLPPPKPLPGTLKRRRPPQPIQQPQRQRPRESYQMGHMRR
PLC-beta3 inh – blocks human PLC-beta3 enzyme activity; Q01970; Purified PLC-beta3, fluorogenic substrate, fluorescence; 370,000 compounds, 0.18% hits; inhibition, % at 12.2 µM; in the data active = inhibition above about 11%
ADAM17 inh – inhibitors of human ADAM17; P78536; recombinant ADAM17, EDANS/DABCYL FRET peptide cleavage; inhibition, % at 6.95 µM; 370,000 compounds, 0.83% hits;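 active = inhibition above the mean of compounds lying between control limits plus 3 SD, set per campaign, cut at about 8.5% in these data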
KLK7 zymogen act – activates the human kallikrein-7 zymogen. activation, % at 7 µM. purified proKLK7, EDANS-DABCYL substrate fluorescence; 100% is mature enzyme control, 0% vehicle. 370,000 compounds, 0.9% hits. P49862;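 active = activation above the mean of all tested compounds plus 3 SD, computed per campaign excluding outliers beyond control limits, cut at about 13% in these data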
ADAM10 confirm – confirmation of inhibitors of human ADAM10 | ADAM10 QFRET peptide cleavage, EDANS fluorescence | 2,100 compounds, 1% hits | shares compounds with ADAM10 inh | AID 743208 | inhibition, % at 6.95 µM;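 active = inhibition above about 20% chosen separately for each screening run, limit read from the data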
ADAM17 counter – counter-screen for ADAM10 exosite inhibitors: inhibitors of human ADAM17; shares compounds with ADAM10 inh; ADAM17 QFRET peptide cleavage, EDANS fluorescence; inhibition, % at 6.95 µM; 2,100 compounds, 0.5% hits;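 active = mean triplicate inhibition above the solvent-only control wells' mean plus 3 SD, cut at about 12% in these data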
ADAM10 counter – inhibits human ADAM10 in ADAM17 exosite counter-screen | recombinant ADAM10, EDANS/DABCYL FRET peptide cleavage, 3 h | inhibition, % at 6.95 µM | 2,900 compounds, 47% hits | shares compounds with ADAM17 inh;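 active = mean inhibition over the triplicate runs exceeds the activity threshold set in the earlier primary screen, cut at about 20% in these data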
ADAM17 confirm – confirmation of inhibitors of human ADAM17 | recombinant ADAM17, EDANS/DABCYL QFRET peptide cleavage | shares compounds with ADAM17 inh | inhibition, % at 6.95 µM | AID 743257 | 2,900 compounds, 65% hits;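 active = mean inhibition across replicates above the hit cutoff set in the primary screen, cut at about 8.5% in these data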
A number is an active result; ! = not confirmed by another sample.

How did OC(c1cccc(Cl)c1)c1ncc(-c2cccc(C(F)(F)F)c2)[nH]1 (stereo not drawn) do in these assays?
PLCg1 inh: inactive; ADAM10 inh: 29; PLC-beta3 inh: inactive; ADAM17 inh: 9.2; KLK7 zymogen act: inactive; ADAM10 confirm: inactive; ADAM17 counter: inactive; ADAM10 counter: 23; ADAM17 confirm: 14

Results for COc1ccc(-c2nnn3c2Cn2c4ccccc4c(=O)n2[C@@H](C)C3)cc1 ?
PLCg1 inh: inactive; ADAM10 inh: inactive; PLC-beta3 inh: inactive; ADAM17 inh: inactive; KLK7 zymogen act: inactive

Results for Cc1ccc2c(c1)-n1c(nc3cc(C)ccc3c1=O)C(Cc1ccccc1)NC2=O (stereo not drawn) ?
PLCg1 inh: inactive; ADAM10 inh: 21; PLC-beta3 inh: inactive; ADAM17 inh: 17; KLK7 zymogen act: inactive; ADAM10 confirm: inactive; ADAM17 counter: inactive; ADAM10 counter: inactive; ADAM17 confirm: inactive

Results for N#CCCN(C(=O)COC(=O)c1ccc(CNS(=O)(=O)c2ccc(F)c(Cl)c2)cc1)c1ccc(F)cc1 ?
PLCg1 inh: inactive; ADAM10 inh: 21; PLC-beta3 inh: inactive; ADAM17 inh: 12; KLK7 zymogen act: inactive; ADAM10 confirm: inactive; ADAM17 counter: inactive; ADAM10 counter: 35; ADAM17 confirm: 22

Results for CCOc1ccc(NS(=O)(=O)c2cc(NC(=O)c3cccc(C)c3)ccc2Cl)cc1 ?
PLCg1 inh: inactive; ADAM10 inh: 31.1; PLC-beta3 inh: inactive; ADAM17 inh: 13.7; KLK7 zymogen act: inactive; ADAM10 confirm: inactive; ADAM17 counter: inactive; ADAM10 counter: 31.4; ADAM17 confirm: 18.7

What do the screens show for `CN(c1ccccc1)S(=O)(=O)c1nnc(NC(=O)c2ccco2)s1`?
PLCg1 inh: inactive; ADAM10 inh: 48; PLC-beta3 inh: inactive; ADAM17 inh: inactive; KLK7 zymogen act: inactive; ADAM10 confirm: inactive; ADAM17 counter: inactive

How did CC(C)(C)c1ccc(-c2nnc(SCC(=O)Nc3ccc(S(=O)(=O)Nc4nccs4)cc3)n2-c2ccc(Cl)cc2)cc1 do in these assays?
PLCg1 inh: inactive; ADAM10 inh: 27; PLC-beta3 inh: inactive; ADAM17 inh: 13; KLK7 zymogen act: inactive; ADAM10 confirm: inactive; ADAM17 counter: inactive; ADAM10 counter: 27; ADAM17 confirm: 16

Results for N[C@H](C(=O)Nc1ccc(Cl)cc1C(=O)c1ccc[nH]1)c1ccccc1 ?
PLCg1 inh: inactive; ADAM10 inh: inactive; PLC-beta3 inh: inactive; ADAM17 inh: inactive

How did CCCCCCCCN1C(=O)[C@H](CC(=O)NCc2ccc(OC)c(OC)c2)C[C@@]2(C(=O)OC)CC(C)(C)CC=C12 do in these assays?
PLCg1 inh: inactive; ADAM10 inh: 24; PLC-beta3 inh: inactive; ADAM17 inh: 8.7; KLK7 zymogen act: inactive; ADAM10 confirm: inactive; ADAM17 counter: inactive; ADAM10 counter: 32; ADAM17 confirm: 15

Results for C[C@H](NC(=O)c1nc[nH]c1C(=O)NC(c1ccccc1)c1ccccc1)C(=O)OC(C)(C)C ?
PLCg1 inh: inactive; ADAM10 inh: 24.4; PLC-beta3 inh: inactive; ADAM17 inh: 13.6; KLK7 zymogen act: inactive; ADAM10 confirm: inactive; ADAM17 counter: inactive; ADAM10 counter: 43.1; ADAM17 confirm: 24.0

How did CC(C)(C)C1CCc2nc(NC(=O)Cc3cn4ccsc4n3)sc2C1 (stereo not drawn) do in these assays?
PLCg1 inh: inactive; ADAM10 inh: 23; PLC-beta3 inh: inactive; ADAM17 inh: 20; KLK7 zymogen act: inactive; ADAM10 confirm: inactive; ADAM17 counter: inactive; ADAM10 counter: 21; ADAM17 confirm: 9.7

Results for CCOC(=O)C1CCCN(C(=O)c2cnn3c(C(F)(F)F)cc(-c4ccccc4)nc23)C1 (stereo not drawn) ?
PLCg1 inh: inactive; ADAM10 inh: inactive; PLC-beta3 inh: inactive; ADAM17 inh: inactive; KLK7 zymogen act: inactive

Results for Cc1cccc(N2CCN(C(=O)NC(C)c3ccc(F)c(F)c3)CC2)c1C (stereo not drawn) ?
PLCg1 inh: inactive; ADAM10 inh: inactive; PLC-beta3 inh: inactive; ADAM17 inh: inactive; KLK7 zymogen act: inactive

How did NC(=O)[C@H]1CC2(CC(c3cccc(NC(=O)COc4ccc(Cl)cc4)c3)=NO2)CN1C(=O)c1ccc(Cl)cc1 (stereo partly drawn) do in these assays?
PLCg1 inh: inactive; ADAM10 inh: 36; PLC-beta3 inh: inactive; ADAM17 inh: 14; KLK7 zymogen act: inactive; ADAM10 confirm: inactive; ADAM17 counter: inactive; ADAM10 counter: 37; ADAM17 confirm: 22

What do the screens show for `O=C(/C=C/c1ccccc1)Nc1ccc(NC(=O)c2cccs2)cc1`?
PLCg1 inh: inactive; ADAM10 inh: 22; PLC-beta3 inh: inactive; ADAM17 inh: inactive; KLK7 zymogen act: inactive; ADAM10 confirm: inactive; ADAM17 counter: inactive

What do the screens show for `CC(=O)NC(c1cccc(F)c1)c1nc(-c2cc(F)cc(Cl)c2)cs1` (stereo not drawn)?
PLCg1 inh: inactive; ADAM10 inh: inactive; PLC-beta3 inh: inactive; ADAM17 inh: inactive; KLK7 zymogen act: inactive

Results for O=C(Nc1ccc(C(F)(F)F)cc1)OC1CC2CC1[C@H]1CCCCN1C2 (stereo partly drawn) ?
PLCg1 inh: inactive; ADAM10 inh: inactive; PLC-beta3 inh: inactive; ADAM17 inh: inactive; KLK7 zymogen act: inactive

How did COc1cc(C(O)c2nc(-c3cccc(C(C)C)c3)cs2)ccc1F (stereo not drawn) do in these assays?
PLCg1 inh: inactive; ADAM10 inh: 20.1; PLC-beta3 inh: inactive; ADAM17 inh: 10.8; KLK7 zymogen act: inactive; ADAM10 confirm: inactive; ADAM17 counter: inactive; ADAM10 counter: 24.2; ADAM17 confirm: 13.4

Results for NC(=O)CSc1nnc(-c2ccccn2)n1Cc1ccco1 ?
PLCg1 inh: inactive; ADAM10 inh: inactive; PLC-beta3 inh: inactive; ADAM17 inh: inactive; KLK7 zymogen act: inactive

Results for Cc1cc(N2CCN(C(=O)Oc3ccc(-c4ccccc4)cc3)CC2)c2ccccc2n1 ?
PLCg1 inh: inactive; ADAM10 inh: inactive; PLC-beta3 inh: inactive; ADAM17 inh: inactive; KLK7 zymogen act: inactive

Results for CCOc1ccc(OCCC(=O)OCC(=O)Nc2ccc(C)c(S(=O)(=O)N3CCCCC3)c2)cc1 ?
PLCg1 inh: inactive; ADAM10 inh: 23.2; PLC-beta3 inh: inactive; ADAM17 inh: inactive; KLK7 zymogen act: inactive; ADAM10 confirm: inactive; ADAM17 counter: inactive

Results for Cc1oc2c(cc(NS(=O)(=O)c3cccs3)c3ccccc32)c1C(=O)OC(C)C ?
PLCg1 inh: inactive; ADAM10 inh: 23.6; PLC-beta3 inh: inactive; ADAM17 inh: 9.7; KLK7 zymogen act: inactive; ADAM10 confirm: inactive; ADAM17 counter: inactive; ADAM10 counter: 37.7; ADAM17 confirm: 14.4

Results for O=C(Nc1nc(-c2ccc(S(=O)(=O)N3CCOCC3)cc2)cs1)c1ccccc1 ?
PLCg1 inh: inactive; ADAM10 inh: 21.0!; PLC-beta3 inh: inactive; ADAM17 inh: 10.8!; KLK7 zymogen act: inactive; ADAM10 confirm: inactive; ADAM17 counter: inactive; ADAM10 counter: inactive; ADAM17 confirm: inactive

How did CN1C/C(=C/c2ccccc2)N2C(=O)C[C@@H](c3ccccc3)N=C12 do in these assays?
PLCg1 inh: inactive; ADAM10 inh: inactive; PLC-beta3 inh: inactive; ADAM17 inh: inactive; KLK7 zymogen act: inactive

Results for COc1cc(C(=O)Nc2ccc(Cl)c(C(F)(F)F)c2)cc(OC)c1OC ?
PLCg1 inh: inactive; ADAM10 inh: inactive; PLC-beta3 inh: inactive; ADAM17 inh: inactive; KLK7 zymogen act: inactive
